Compounds with a hit are over-represented: about 2.6% of the library has one in this group of screens.
AmpC det inh: Promiscuous and Specific Inhibitors of AmpC Beta-Lactamase (assay with detergent); P00811; purified AmpC, nitrocefin hydrolysis with detergent; Potency, µM (top dose mostly 28.7 µM), for the others: at the top dose activity change, negative = inhibition; 0.09% of 71,000 active; AID 584, 2007; active = well fitted curve in the direction sought with a large enough effect; inconclusive = small, poorly fitted or top-dose-only effect; also: % is scaled to controls: 0 for no effect and ±100 for the full control effect
Target sequence (P00811 whole entry, looked up): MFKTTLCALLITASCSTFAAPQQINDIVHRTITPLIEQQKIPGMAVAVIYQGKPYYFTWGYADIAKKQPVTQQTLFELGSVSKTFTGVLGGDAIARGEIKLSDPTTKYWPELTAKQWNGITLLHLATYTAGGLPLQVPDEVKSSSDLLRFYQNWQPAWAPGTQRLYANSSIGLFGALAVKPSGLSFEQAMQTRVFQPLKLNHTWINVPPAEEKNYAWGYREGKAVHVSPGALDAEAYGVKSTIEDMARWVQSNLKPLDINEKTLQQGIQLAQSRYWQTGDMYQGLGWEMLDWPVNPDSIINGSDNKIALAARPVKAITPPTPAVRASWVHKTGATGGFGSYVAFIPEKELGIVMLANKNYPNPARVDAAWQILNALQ
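E. coli AmpC (5.3 nM) in 20 mM phosphate pH 7.0 with 0.01% Triton X-100, preincubated 15 min RT with compound; nitrocefin (2 uL of 800 uM stock) hydrolysis followed by 480 nm absorbance every 20 s over 4 min.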
SmPrx2 inh: Schistosoma Mansoni Peroxiredoxins (Prx2); AID 448, 2006; S. mansoni Prx2 activity coupled to TGR/GSH (TGR is thioredoxin glutathione reductase), NADPH fluorescence loss, qHTS; Potency, µM; 0.07% of 65,000 active
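Enzyme mix: 100 uM NADPH, 25 nM TGR, 700 uM GSH, 50 nM Prx2 in 100 mM phosphate pH 7.4, 10 mM EDTA, 0.01% Tween-20. 15 min RT with compound; NADPH/GSH added, H2O2 starts reaction; NADPH fluorescence read 8 min.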
AmpC nodet inh: Promiscuous and Specific Inhibitors of AmpC Beta-Lactamase (assay without detergent); P00811; AmpC nitrocefin hydrolysis, absorbance 480 nm, no detergent; Potency, µM (series often up to 28.7 µM), without a hit: at the top dose activity change, negative = inhibition; 1.8% of 71,000 active; AID 585, 2007; also: % of control where 0% means no effect
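Enzyme, pH 7.0 phosphate. Compound titrations were pre-incubated with AmpC for 15 min at room temperature before nitrocefin (stock 800 uM) addition; product formation was recorded at 480 nm every 20 s for 4 min.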
Anthrax LT inh: qHTS Assay for Anthrax Lethal Toxin Internalization; Cells, anthrax lethal toxin internalization, FRET ratio (460/530); Potency, µM (titrated, usually from 40 µM), for inactives: top-dose activity change, negative = inhibition, most hits filed as inhibitors; 0.67% of 70,000 active; also: % is scaled to controls: 0 for no effect and ±100 for the full control effect; nearly all actives have a fitted effect of over 50% in size
Active calls of the source: *; ! = a repeat was not active; [ ] = dose if it differs, or a comment. Unless noted, calls follow the shape of the full dose curve. Potency is read from the fitted curve at half-maximal effect.

How did O=S(=O)(c1ccccc1)N1CCC2(CCCN(c3ccncc3)C2)CC1 do in these assays?
AmpC det inh: -3.6%; SmPrx2 inh: >57; AmpC nodet inh: 21.4%; Anthrax LT inh: 1µM*

Results for CCCN(CCC)CCNC(=O)c1cc2c(=O)n(C)c3ccccc3c2n1C ?
AmpC det inh: 13.1%; SmPrx2 inh: >57; AmpC nodet inh: 30.3%; Anthrax LT inh: 3.98µM*

Results for COc1cccc(NC(=O)c2ccc(CN3CCN(c4ccccc4)CC3)cc2)c1 ?
AmpC det inh: -5.1%; SmPrx2 inh: >57; AmpC nodet inh: 31.7%; Anthrax LT inh: 10µM*

Results for O=C1N[C@@]2(CN3CCC2CC3)C(=O)N1CN(Cc1ccccc1)c1ccccc1 ?
AmpC det inh: -2.2%[5.75 µM]; SmPrx2 inh: >57; AmpC nodet inh: 2.4%[5.75 µM]; Anthrax LT inh: inconclusive

How did COCCNC(=O)CN1C(=O)COc2ccc(Cl)cc21 do in these assays?
AmpC det inh: 0.4%; SmPrx2 inh: >57; AmpC nodet inh: -14.5%; Anthrax LT inh: -0.5%

Results for Cc1cccc(NC(=O)CN2C(=O)COc3ccc(Cl)cc32)c1 ?
AmpC det inh: 24.1%; SmPrx2 inh: >57; AmpC nodet inh: -20.5%; Anthrax LT inh: inconclusive

Results for c1ccc(CN2CCN(CCCNc3ccc4nnc(-c5ccccc5)n4n3)CC2)cc1 ?
AmpC det inh: 7.5%; SmPrx2 inh: >57; AmpC nodet inh: 120.4%; Anthrax LT inh: inconclusive

Results for C[C@H](O)[C@H](O)[C@@H]1CNc2nc(N)[nH]c(=O)c2N1 ?
AmpC det inh: -3.5%; SmPrx2 inh: >57; AmpC nodet inh: -3.7%; Anthrax LT inh: 9.3%

How did Cc1nc2ccc(S(=O)(=O)NCC(=O)N3CCC(N4CCCCC4)CC3)cc2s1 do in these assays?
AmpC det inh: -3.5%; SmPrx2 inh: >57; AmpC nodet inh: -8.0%; Anthrax LT inh: -14.0%

How did O=c1cc(N2CCc3ccccc3C2)[nH]c(=O)n1-c1ccc(Cl)cc1 do in these assays?
AmpC det inh: -3.1%; SmPrx2 inh: >57; AmpC nodet inh: 15.8µM*[single pt active]; Anthrax LT inh: 4.8%

What do the screens show for `N#CC1=C2SCN(Cc3ccco3)CN2C(=O)CC1c1c(F)cccc1Cl` (configuration not stated)?
AmpC det inh: 9.5%; SmPrx2 inh: >57; AmpC nodet inh: 3.98µM*[single pt active]; Anthrax LT inh: -10.7%

What do the screens show for `Oc1ccc2cc(SSc3ccc4cc(O)ccc4c3)ccc2c1`?
AmpC det inh: 0.4%; AmpC nodet inh: 15.8µM*; Anthrax LT inh: inconclusive

Results for CCCN(CCC)c1c([N+](=O)[O-])cc(C(F)(F)F)cc1[N+](=O)[O-] ?
AmpC det inh: 10.0%; AmpC nodet inh: -14.8%; Anthrax LT inh: 5.01µM*

What do the screens show for `FC(F)(F)c1nc2ccc(SSc3ccc4nc(C(F)(F)F)[nH]c4c3)cc2[nH]1`?
AmpC det inh: -3.6%[5.75 µM]; SmPrx2 inh: >57; AmpC nodet inh: -21.8%[5.75 µM]; Anthrax LT inh: -9.8%[8 µM]

How did N#Cc1ccccc1Cn1c(=O)n(-c2ccc(CC(=O)NCc3ccco3)cc2)c(=O)c2sccc21 do in these assays?
AmpC det inh: 9.7%; SmPrx2 inh: >57; AmpC nodet inh: 3.98µM*[single pt active]; Anthrax LT inh: inconclusive

How did CC1(C)[C@@H]2CC[C@]1(CC(=O)O)[C@H](Cl)C2 do in these assays?
AmpC det inh: -1.4%[5.75 µM]; SmPrx2 inh: >57; AmpC nodet inh: 0.7%[5.75 µM]; Anthrax LT inh: -0.5%[8 µM]

What do the screens show for `N#CCSc1nc2scc(-c3cccs3)c2c(=O)n1CCc1ccccc1`?
AmpC det inh: 0.5%; SmPrx2 inh: >57; AmpC nodet inh: 7.94µM*; Anthrax LT inh: -27.3%

What do the screens show for `O=c1cc(N2CCCC2)[nH]c(=O)n1-c1ccc(Cl)cc1`?
AmpC det inh: -2.7%; SmPrx2 inh: >57; AmpC nodet inh: -11.7%; Anthrax LT inh: -6.9%

Results for Cc1ccc2oc(=O)c3cnn(CC(=O)N4CCCc5ccccc54)c3c2c1 ?
AmpC det inh: 5.7%; AmpC nodet inh: 35.8%; Anthrax LT inh: 13.8%

What do the screens show for `CCOC(=O)CCS(=O)(=O)c1nc(-c2ccccc2)cc(C(F)(F)F)n1`?
AmpC det inh: 1.1%; SmPrx2 inh: >57; AmpC nodet inh: 16.2%; Anthrax LT inh: inconclusive

What do the screens show for `Cc1c(C(=O)N2CCCC2)oc2c1-c1[nH]ncc1CC2`?
AmpC det inh: 10.2%; SmPrx2 inh: >57; AmpC nodet inh: 3.98µM*[single pt active]; Anthrax LT inh: 6.2%

Assay outcomes: PubChem BioAssay, National Center for Advancing Translational Sciences (NCATS)
